This is an account of results in PubChem BioAssay AID588850 (Sanford-Burnham Center for Chemical Genomics, 2011).

Molecules are shown by their SMILES. In all, about 360,000 compounds went through this assay and about 3,100 (0.86%) were called active.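 The calls were made as follows: active = at least 50% inhibition at 5 µM, scaled per plate between neutral and stimulator controls; inactive = the rest.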 Only a selection was taken, and actives are over-represented in it overall.

A short description of this test: inhibitors of PAF-induced NF-kB signaling, primary screen, cell-based, GFP fluorescence, uHTS (AID 588850).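 Also: PAF is a Pseudomonas aeruginosa culture filtrate used as stimulus; plate controls were PAF-stimulated DMSO wells for no effect and unstimulated DMSO wells for full effect.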 The note with it: KKLEB NF-kB-GFP reporter, GFP fluorescence overnight, at 5 µM, active compounds read high.
The term inhibition denotes the change of the read-out against control, counted positive when it falls. In the case of `COc1ccc(C2=NO[C@@H]3C(=O)N(Cc4ccccc4)C(=O)[C@H]23)cc1OC`, the inhibition was 11% (inactive). To `CC(C)CC1C(=O)N(Cc2cn(Cc3ccco3)nn2)CCS(=O)(=O)N1Cc1ccc(-c2ccc(Cl)c(Cl)c2)cc1` (centres undefined) belongs 66.8% (active); to `Cc1ccc(S(=O)(=O)CCC(=O)Nc2nnc(CC(C)C)s2)cc1`, 8.1% (inactive). Regarding `CCCN(CCC)C(=S)Nc1cc(C(=O)OC)ccc1C(=O)OC`, the inhibition was 10.8% (inactive). To `CN(CCc1ccccn1)S(=O)(=O)c1ccc2c3c(cccc13)C(=O)N2` belongs 5.4% (inactive); to `CC(=O)OC(C)C[N+](C)(C)C` (centres undefined), 80.7% (active); to `C#CCN(C[C@H]1[C@H](OC(=O)NC2CCCC2)[C@H](OC(=O)NC2CCCC2)C[C@H]2C(=O)N(c3ccccc3)C(=O)[C@@H]12)S(=O)(=O)c1ccc(C)cc1`, 15.8% (inactive).

For `COC(=O)c1c(C)[nH]c(C(=O)/C=C/c2ccc(Cl)cc2)c1C`, the inhibition is 3.1% (inactive). To `Cc1ccc(C2(C)NC(=O)N(CC(=O)Nc3ccccc3C(=O)N3CCCCC3)C2=O)cc1` (centres undefined) belongs -4.5% (inactive); to `Cc1cc(NCc2cccnc2)no1`, -9.7% (inactive); to `COc1ccc(-c2cc(C3CCN(c4ncccc4[N+](=O)[O-])CC3)[nH]n2)cc1`, 18.1% (inactive). In the case of `CCCCn1ccnc1C(=O)c1cccc(S(=O)(=O)N2c3ccccc3CC2C)c1` (centres undefined) it was 2.6% (inactive); in that of `CCN(CC)CCCNC(=O)c1cn(C)c2ccc(S(=O)(=O)N(C)C3CCCCC3)cc2c1=O`, 9.2% (inactive); in that of `COc1ccccc1N1CCN(C(=O)c2ccc(NC3=NC4CS(=O)(=O)CC4S3)cc2)CC1` (centres undefined), -7.3% (inactive). `COc1ccc(-c2cc(C(F)(F)F)nc(S(C)(=O)=O)n2)cc1OC`: the inhibition is 90.7% (active). In the case of `COc1ccc(CN(C)C(=O)c2cc(-c3ccc(C)cc3C)nc3ccccc23)c(OC)c1OC` it was 67.1% (active); in that of `O=Cc1ccc(OCc2cn3ccccc3n2)cc1`, -22.3% (inactive); in that of `COc1cc(OC)cc(C(=O)N[C@H](C(=O)Nc2nc3ccccc3[nH]2)C(C)C)c1`, 64.3% (active). Turning to `C[C@@H]1Cn2cnc(C(=O)Nc3ccc(CNC(=O)OC(C)(C)C)cc3)c2C(=O)N1`, the inhibition was -14.7% (inactive). To `CC(C)C(C)(C#N)NC(=O)CSc1nc2scc(-c3ccccc3)c2c(=O)[nH]1` (centres undefined) belongs 9% (inactive); to `Cc1cccc(C)c1NC(=S)N(Cc1cccnc1)Cc1ccccc1Cl`, -1.1% (inactive); to `COc1ccc(-c2cc(C(=O)NCCCN3CCCC3=O)c3ccccc3n2)cc1OC`, -14% (inactive). In the case of `O=C(c1cccnc1)N(c1cc2sc(=O)oc2c2ccccc12)S(=O)(=O)c1ccccc1` it was 67% (active). To `OC[C@@H]1CN(C2CCCC2)C[C@H](n2cnc3c(NC4CCC4)ncnc32)O1` belongs 6.2% (inactive).

Take `COc1cccc(CCNC(=O)COc2cccc3c2OC(C)(C)C3)c1`: the inhibition is 17.3% (inactive).

For the compound `O=C(/C(=C/c1cccc(Cl)c1)c1nc2ccccc2[nH]1)c1ccccc1`, the inhibition is 82.3% (active). For `Clc1ccc2nc(CSc3ccccc3)cn2c1`, the inhibition is -13.5% (inactive). Turning to `O=C(CNC(=O)N1CC(=O)Nc2ccccc21)Nc1ccc(Br)cc1F`, the inhibition is -4.5% (inactive).

`CC(C)CCNC(=O)c1[nH]c(C(F)(F)F)nc1-c1ccccc1`: the inhibition was -2.1% (inactive). In the case of `CCCCC(CC)CNCc1cccn1CCN1CCOCC1` (centres undefined), the inhibition was -18.7% (inactive).

As to `CCCn1nc(C(=O)NNC(=O)CSCC(=O)Nc2cc(C)on2)c2ccccc2c1=O`, the inhibition was 16.2% (inactive).

In the case of `Cc1cccc(NC(=O)CSc2nnc(CCCCCNC(=O)OC(C)(C)C)o2)c1C`, the inhibition is -6.7% (inactive).

On to `O=C(CC(O)(C(F)(F)F)C(F)(F)F)Nc1ccc(Cl)c(Cl)c1`, for which the inhibition was 62.4% (active). To `COc1cccc(C(=O)Nc2nnc(S(=O)(=O)N3CCOCC3)s2)c1` belongs -7.5% (inactive); to `CN(C)S(=O)(=O)c1ccc(N2CCCC2)c(C(=O)Nc2ccc(Br)cc2F)c1`, 21.3% (inactive). To `CC1(C(=O)Nc2cccc3c2CCCC3)CCN1C(=O)CCc1ccc(Cl)cc1Cl` (centres undefined) belongs -16% (inactive). To `CC(C)(C)C(=O)CCN1C(=O)C2(OCCO2)c2ccccc21` belongs -2.6% (inactive). As to `COc1ccc(CC(=O)c2ccc(O)cc2O)cc1OC`, the inhibition is -7.8% (inactive).

Take `CC(=O)N1c2ccc(S(=O)(=O)NCCC(=O)N(C)C3CCCCC3)cc2CC1C` (centres undefined): the inhibition is 3.2% (inactive). To `O=C(O)c1ccc2c(=O)n3c(nc2c1)/C(=C/c1ccc(Cl)c([N+](=O)[O-])c1)CC3` belongs -4% (inactive); to `Cc1ccc(-c2csc(NC(=O)C3=COCCO3)n2)cc1C`, -43.3% (inactive); to `C1=C(N2CCOCC2)/C(=C/c2nc3ccccc3[nH]2)CC1`, 0.9% (inactive).

Regarding `Clc1ccc2c(c1)C1=C(C(c3ccncc3)O2)C(c2ccc(Br)cc2)n2ncnc2N1` (centres undefined), the inhibition is 52.7% (active). In the case of `Cn1c(C(=O)O)ccc1S(=O)(=O)N(Cc1ccccc1)Cc1ccccc1`, the inhibition was -3.7% (inactive). Consider `Cc1ccc(Cn2c(C)c(C(=O)NCc3ccccc3C(F)(F)F)sc2=O)cc1`, for which the inhibition was -26.2% (inactive). In the case of `COc1ccc(Cl)cc1NS(=O)(=O)c1cccc(C(=O)NCC2CCCO2)c1` (centres undefined) it was -16.2% (inactive); in that of `O=C(Nc1ccc(C(=O)N2CCOCC2)cc1)Nc1cccc(C(F)(F)F)c1`, 55.4% (active).

Take `COc1ccc(CC(=O)N[C@@H]2c3cc(OC)c(OC)cc3C[C@H]2OCc2ccccc2)cc1`: the inhibition was -5.1% (inactive). In the case of `NC1=NOC(=O)C1C1CCCCC1` (centres undefined) it was 25.2% (inactive); in that of `CCNC(=O)C1CCCN(C(=O)c2ccc(OC)cc2OC)CC1` (centres undefined), -9.2% (inactive). To `CC(=O)Nc1ccc(NC(=O)C(C)OC(=O)c2ccccc2C(=O)c2ccc(Cl)c([N+](=O)[O-])c2)cc1` (centres undefined) belongs 81.1% (active); to `CCC(=O)N1CCC(C)(C(=O)Nc2cc(OC)c(OC)c(OC)c2)C1` (centres undefined), 13.9% (inactive). To `CC1CCc2c(c3ccccc3[nH]c2=O)O1` (centres undefined) belongs 0.4% (inactive); to `COc1ccc(S(=O)(=O)N2CCN(CC(=O)N3CCNC3=O)CC2)cc1OC`, 0.2% (inactive); to `CC1(C)O[C@@H]2CC3C4C[C@H](F)C5=CC(=O)C=CC5(C)C4C(O)CC3(C)[C@]2(C(=O)CO)O1` (some centres undefined), 71.8% (active). Consider `COc1ccc(CNC(=O)C[C@H]2C[C@H](C(=O)N3CCOCC3)[C@@]3(CCC4CCCC4)c4[nH]c5ccc(Cl)cc5c4CCN3C2=O)cc1OC`, for which the inhibition was 8.2% (inactive). On to `O=Nc1c(O)cc(O)c2ccccc12`, for which the inhibition is -12.5% (inactive).

Regarding `C=CCn1c(SCC(=O)c2ccc(Br)cc2)nnc1C(C)NC(=O)Cc1ccc(OC)cc1` (centres undefined), the inhibition is -6.2% (inactive).

For the compound `O=C(Cc1ccc(Cl)c(Cl)c1)Nc1ccc(SC(F)F)cc1`, the inhibition was 60.8% (active). As for `O=C(Nc1ccc2oc(-c3ccc4ccccc4c3)nc2c1)c1cccs1`, the inhibition was 51.3% (active). As to `Cc1cc(C)c(S(=O)(=O)c2cc(F)ccc2C)c(=O)[nH]1`, the inhibition is -12.1% (inactive). Take `C=CCN1C(=O)C(Cc2ccc(OCC)cc2)SC1=Nc1ccc(C(=O)O)cc1` (centres undefined): the inhibition was 4.1% (inactive).

For the compound `CCOC(=O)CSc1nnc(CNC(=O)Cc2ccccc2)n1-c1ccccc1OC`, the inhibition was 1.5% (inactive).

As to `O=C(c1c(F)cccc1F)N1CCN(c2ncc(Br)cn2)CC1`, the inhibition is -1.3% (inactive). To `Cc1ccc(COc2ccc(/C=N/NC(=O)CN3CCCCC3)cc2)cc1` belongs -24.1% (inactive). To `Cc1ccccc1C(CC(=O)c1cccs1)C(C#N)C#N` (centres undefined) belongs 83.8% (active); to `O=C(Nc1ccc(F)cc1)Nc1nnc([C@H]2C[C@H](O)[C@@H](CO)O2)s1`, 8% (inactive); to `CC(NC(=O)c1cc2cc(Cl)ccc2oc1=N)c1ccccc1` (centres undefined), 23.8% (inactive).

As to `COc1cc(NC(=O)c2ccccc2NS(=O)(=O)c2ccc(Cl)s2)cc(OC)c1`, the inhibition was 49.7% (inactive). In the case of `COc1cc(OC)cc(C(=O)N[C@H](C(=O)OCC(=O)NC(C)c2ccccc2)C(C)C)c1` (some centres undefined) it was 21.2% (inactive). To `O=C(Nc1ccc(Cl)cc1)c1csc([C@@H]2O[C@H](CO)[C@H](O)[C@H](O)[C@H]2O)n1` belongs 13% (inactive); to `NC1=CC(=O)C(=O)c2cccnc21`, 92.2% (active); to `O=C(CCS(=O)(=O)Cc1ccccc1F)NCCCN1CCCCC1`, 5% (inactive). To `CCOc1ccc(CCN2C(=S)N([C@@H](CC(C)C)CN3CCC[C@@H]3CN3C(=S)NC[C@@H]3Cc3ccc(O)cc3)C[C@@H]2CC(C)C)cc1` belongs 13.3% (inactive); to `COc1ccc(OC)c(C2N(c3ccccn3)C(=O)C3CCCN32)c1` (centres undefined), -3.8% (inactive); to `COCc1c(C(=O)OCc2c(C)noc2C)oc2ccccc12`, -11.5% (inactive).

As for `Cc1nn2c(c1-c1ccccc1)N=C(c1ccco1)CC2c1ccccc1` (centres undefined), the inhibition is -5.8% (inactive). To `CCN(CC(=O)NCc1cccs1)C(=O)/C=C/c1ccc(C)cc1` belongs -8.4% (inactive); to `CCCCc1nc(NCCN)c(C#N)c2c1CSC(C)(C)C2`, 2.5% (inactive). In the case of `COc1ccc(C(CC(=O)c2ccccc2)S(=O)(=O)c2ccccc2)cc1` (centres undefined) it was -3.5% (inactive); in that of `Cn1c(=O)c2c(n(Cc3ccccc3)c1=O)NC(=O)C2CC(=O)N1CCc2ccccc2C1` (centres undefined), 18% (inactive). In the case of `Cc1ccc(CNC(=O)c2ccc(CS(=O)Cc3cccc(Cl)c3)o2)cc1` (centres undefined) it was 1.3% (inactive); in that of `Cc1ccc(-n2cc(CN(C)Cc3nccn3C)c(-c3cccc(C)c3)n2)cc1`, 28.4% (inactive). Consider `O=C(CSc1ccccc1)Nc1nnc(/C=C/c2ccccc2)s1`, for which the inhibition is 22.7% (inactive). Turning to `CC(=O)N1CCC(C(=O)OCc2ccc(Cl)cc2)(c2ccccc2)CC1`, the inhibition was -6.8% (inactive). To `Cc1cc(-c2n[nH]c(=S)n2/N=C/C(Br)=C/c2ccccc2)n[nH]1` belongs 87.5% (active). To `COCCN(C(=O)CCC(=O)Nc1ccccn1)C(C(=O)NCCC(C)C)c1ccc(OC)cc1` (centres undefined) belongs -7.9% (inactive); to `O=C(NCCCN1CCN(c2ccc(F)cc2)CC1)Nc1ccc([N+](=O)[O-])cc1`, -19.1% (inactive); to `C=CCSc1nsc(NC(=O)Nc2cccc(C(C)=O)c2)n1`, 86.3% (active).
